The text below walks through data of PMC5540273 (PLoS ONE, 2017).

Test systems include EPHA2; EPHA3; EPHA4; EPHA5; EPHA6; EPHA7; EPHA8; EPHB1; EPHB2; EPHB3; EPHB4; EPHB6; ERBB2; ERBB3; ERBB4.
Holding throughout (settings): concentration: 1 μM, replicates: in singlicate; n = 1
For the next assay, the system named is T1, ERK1.
T1 construct: gene MAPK3

The next assay deals with T2, ERK2.
T2 construct: gene MAPK1

The next assay has as its system T3, ERK3.
T3 construct: gene MAPK6

The subject of a further assay is T4, ERK4.
T4 construct: gene MAPK4

In a further assay the test system is T5, ERK5.
T5 construct: gene MAPK7
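Also: KINOMEscan kinase panel screen.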

For the molecule `CNC(=O)c1ccc(C)c(-n2c(C)cc(OCc3ccc(F)cc3F)c(Br)c2=O)c1`, the “%Inh” value in the assay with EPHA2, in the assay on EPHA3, in the assay with EPHA4, in the assay on EPHA5, in the assay on EPHA6 and in the assay on EPHA7 was 0% throughout. Besides, the “%Inh” value is reported as 0% in the assay on EPHA8; 0% in the assay with EPHB1; 6% in the assay with EPHB2; 0% with EPHB3; 0% with EPHB4; 0% in the assay on EPHB6. Besides, the “%Inh” value in the assay with ERBB2 is recorded as 0%; with ERBB3, 0%; with ERBB4, 13%; in the assay on ERK1, 0%; in the assay with ERK2 it was 0%; in the assay with ERK3 it was 0%. In addition, the “%Inh” value in the assay with ERK4 and in the assay on ERK5 was 0% in each case.

Consider `Nc1nccc(-c2c(-c3ccc(F)cc3)ncn2C2CCN(Cc3ccccc3)CC2)n1` [SB-219980], for which the “%Inh” value in the assay on EPHA2 came out at 0%; in the assay on EPHA3 it was 0%; in the assay on EPHA4, 4%; in the assay on EPHA5 it was 21%; in the assay with EPHA6 it was 24%; in the assay with EPHA7 it was 0%. Moreover, the “%Inh” value was determined as 1% in the assay on EPHA8; 9% with EPHB1; 0% in the assay with EPHB2; 20% in the assay on EPHB3; 17% in the assay on EPHB4; 58% in the assay with EPHB6. Moreover, the “%Inh” value is on record as 18% with ERBB2; 0% with ERBB3; 19% in the assay with ERBB4; 0% in the assay with ERK1; 21% in the assay on ERK2; 0% with ERK3. In addition, the “%Inh” value in the assay with ERK4 and in the assay on ERK5 was 0% in each case.

In the case of `Cc1c(Cn2c3ccccc3n3c(=O)cc(N4CCOCC4)nc23)cccc1C(F)(F)F` [GSK2306394], the “%Inh” value in the assay with EPHA2 stood at 0%; in the assay with EPHA3 it was 0%; in the assay with EPHA4 it was 0%; in the assay on EPHA5, 0%; in the assay with EPHA6, 0%; with EPHA7 it was 7%. Further, the “%Inh” value came to 13% in the assay with EPHA8; 22% with EPHB1; 0% with EPHB2; 0% in the assay on EPHB3; 0% in the assay on EPHB4; 0% in the assay on EPHB6. The “%Inh” value was 0% in the assay with ERBB2; 0% in the assay with ERBB3; 60% in the assay on ERBB4; 36% with ERK1; 0% in the assay with ERK2; 0% in the assay on ERK3. The entries for the “%Inh” value in the assay on ERK4 and in the assay on ERK5 were 100% and 0%, respectively.

As to `COc1ccc(CSc2nnc(-c3ccc4nccn4c3)o2)cc1C(F)(F)F`, the “%Inh” value in the assay with EPHA2 was 7%; in the assay on EPHA3 it was 8%; in the assay on EPHA4, 11%; in the assay with EPHA5 it was 10%; with EPHA6 it was 9%; in the assay on EPHA7, 15%. For the same molecule, the “%Inh” value in the assay with EPHA8 is recorded as 16%; in the assay with EPHB1 it was 17%; with EPHB2 it was 0%; in the assay with EPHB3, 7%; with EPHB4, 16%; in the assay with EPHB6, 0%. For the same molecule, the “%Inh” value in the assay with ERBB2 is listed as 0%; in the assay with ERBB3 it was 9%; with ERBB4, 0%; with ERK1, 0%; in the assay with ERK2, 0%; in the assay on ERK3 it was 18%. Further, the “%Inh” value amounted to 0% in the assay on ERK4 and 1% in the assay with ERK5.

For the molecule `Cn1cncc1C(=O)NC1CCN(c2ccnc(Nc3ccc(F)cc3)n2)C1` (stereo not shown) [GSK1379717], the “%Inh” value is recorded as 0% in the assay with EPHA2; 0% in the assay on EPHA3; 0% in the assay with EPHA4; 0% with EPHA5; 0% in the assay on EPHA6; 3% with EPHA7. For the same molecule, the “%Inh” value in the assay with EPHA8 stood at 4%; in the assay on EPHB1, 7%; with EPHB2, 0%; in the assay with EPHB3, 0%; with EPHB4 it was 14%; in the assay on EPHB6 it was 15%. Further, the “%Inh” value in the assay with ERBB2 is 0%; in the assay with ERBB3, 0%; in the assay with ERBB4, 5%; in the assay on ERK1 it was 0%; in the assay on ERK2 it was 0%; with ERK3, 0%. The “%Inh” value with ERK4 and with ERK5 was 0% each time.

On to `CS(=O)(=O)CCNCc1nc(-c2ccc3ncnc(Nc4ccc(OCc5ccccc5)c(Cl)c4)c3c2)cs1.Cl` [GW582764], for which the “%Inh” value was determined as 10% in the assay on EPHA2; 0% in the assay with EPHA3; 0% with EPHA4; 0% with EPHA5; 7% with EPHA6; 0% in the assay with EPHA7. Besides, the “%Inh” value in the assay with EPHA8 amounted to 8%; in the assay on EPHB1, 0%; in the assay on EPHB2 it was 0%; in the assay with EPHB3, 11%; with EPHB4 it was 8%; in the assay with EPHB6, 0%. Besides, the “%Inh” value in the assay on ERBB2 is listed as 100%; in the assay with ERBB3 it was 58%; in the assay on ERBB4, 97.8%; in the assay with ERK1 it was 0%; with ERK2, 0%; in the assay with ERK3, 0%. For the same molecule, the “%Inh” value in the assay with ERK4 and in the assay with ERK5 was 0% in each case.

Take `Cc1ccccc1Cn1ccn2c(=O)cc(N3CCOCC3)nc12` [GSK2269905]: the “%Inh” value in the assay on EPHA2 came to 4%; in the assay with EPHA3, 0%; with EPHA4, 19%; in the assay with EPHA5, 0%; with EPHA6 it was 14%; with EPHA7, 0%. The “%Inh” value in the assay on EPHA8 was 11%; in the assay with EPHB1, 10%; in the assay with EPHB2, 0%; with EPHB3 it was 20%; with EPHB4, 19%; in the assay on EPHB6, 0%. Further, the “%Inh” value came to 23% with ERBB2; 0% with ERBB3; 20% in the assay with ERBB4; 4% in the assay with ERK1; 0% in the assay with ERK2; 15% in the assay with ERK3. Further, the “%Inh” value is reported as 14% with ERK4 and 0% with ERK5.

For the molecule `O=C1NC(=O)C(c2ccc(Cl)cc2)=C1Nc1cccc(Cl)c1` [SB-317651], the “%Inh” value in the assay on EPHA2 is listed as 8%; in the assay on EPHA3, 0%; with EPHA4 it was 0%; in the assay with EPHA5 it was 1%; with EPHA6 it was 0%; in the assay with EPHA7, 0%. Also, the “%Inh” value with EPHA8 is 0%; in the assay with EPHB1 it was 0%; in the assay on EPHB2, 20%; in the assay with EPHB3 it was 0%; in the assay on EPHB4, 0%; in the assay on EPHB6 it was 8%. Further, the “%Inh” value in the assay on ERBB2 is on record as 14%; in the assay on ERBB3, 0%; in the assay on ERBB4, 0%; in the assay on ERK1, 0%; with ERK2 it was 8%; in the assay on ERK3, 0%. The “%Inh” value in the assay with ERK4 and in the assay on ERK5 was 0% throughout.
